High-throughput results: PubChem, National Center for Advancing Translational Sciences (NCATS)
Most compounds without a hit are left out; they make up all but 21% or so of the library.
Shiga inhibitor = Shiga toxin inhibition; Vero cells, Shiga toxin protein synthesis inhibition reporter; inhibition, % at 38.7 µM; 290,000 compounds, 9.2% hits; AID 2315; in the data active means inhibition mostly above about 28%, no sharp cut-off; inactive means mostly below about 43%; further: 0% is about no effect
Pf growth 96h = P. falciparum growth inhibition at 96 hours; 320,000 compounds, 6.9% hits; Potency, µM (series often up to 28.7 µM), for inactives: top-dose activity change, negative = inhibition, usual class: inhibitors; P. falciparum luciferase reporter growth, 96 h; further: potency means the concentration at half of the fitted maximal effect; on the % scale 0 is the no-effect control and ±100 the full control effect
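Parasite growth measured via integrated firefly luciferase reporter in P. falciparum. Infected erythrocytes at 2% hematocrit, 0.05% parasitemia final were treated 96 hours at 37 C under 5% CO2, and luminescence was read.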
Pf growth 48h = inhibits P. falciparum growth in the first generation, 48 h. P. falciparum luciferase growth in erythrocytes, 48 h. Potency, µM (series often up to 28.7 µM), without a hit: top-dose activity change, negative = inhibition, usual class: inhibitors. 310,000 compounds, 5.9% hits. AID 504832; further: potency means the concentration at half of the fitted maximal effect; on the % scale 0 is the no-effect control and ±100 the full control effect
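A one-generation exposure of luciferase-tagged malaria parasites in RPMI 1640/Albumax erythrocyte culture, 37 C and 5% CO2. Inhibition is inferred from decreased luminescence after adding detection reagent.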
FBPA Giardia inh = Giardia lamblia aldolase inhibition; Potency, µM (highest dose often 59.6 µM), without a hit: at the top dose activity, negative = inhibition, most hits filed as inhibitors; A8B2U2; AID 2451; purified Giardia FBPA; 290,000 compounds, 0.71% hits; further: potency means the concentration at half of the fitted maximal effect; on the % scale 0 is the no-effect control and ±100 the full control effect; nearly all actives have a fitted effect of over 55% in size
Target sequence (A8B2U2 whole entry, looked up): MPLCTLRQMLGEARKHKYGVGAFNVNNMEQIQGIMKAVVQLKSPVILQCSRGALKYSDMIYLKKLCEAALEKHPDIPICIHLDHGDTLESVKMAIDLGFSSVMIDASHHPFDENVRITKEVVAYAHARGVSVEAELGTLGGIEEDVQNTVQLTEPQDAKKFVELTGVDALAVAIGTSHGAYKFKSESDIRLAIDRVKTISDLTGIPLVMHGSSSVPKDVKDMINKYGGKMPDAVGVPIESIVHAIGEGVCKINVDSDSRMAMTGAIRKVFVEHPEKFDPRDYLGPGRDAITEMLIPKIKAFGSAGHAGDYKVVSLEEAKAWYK
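40 nM FBPA preincubated 10 min at RT with compound (up to 57.5 uM final), then substrate plus GAPDH/TPI/NAD/arsenate coupling and diaphorase/resazurin added. Fluorescence read after 20 min at RT, 525/598 nm.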
NS1 function inh = blocks influenza NS1 protein function. Potency, µM (titrated, usually from 46.1 µM), inactives show at the highest dose activity, positive = more growth. 270,000 compounds, 0.4% hits. AID 2326; calls by dose curve; further: potency means the concentration at half of the fitted maximal effect; actives are rising curves; nearly all actives have a fitted effect of over 50% in size
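Recovery from NS1-induced slow growth read by OD600 in budding yeast switched to galactose assay medium (pH 6.0, -URA) at 1:100 dilution. Compound 23 nl per well; the matching strain lacking NS1 serves as control.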
CHX counter = counter-screen for Shiga toxin inhibitors: cycloheximide protein synthesis inhibition; cell reporter, cycloheximide protein synthesis inhibition counterscreen; 300,000 compounds, 12% hits; max response, %; in the data active means max response mostly above about 13%, no sharp cut-off; inactive means mostly below about 14%; further: read at 38.3 µM for the half of the compounds with a filed dose; 0% is about no effect
Numbers without * were called inactive; [ ] = another dose, or the depositor's remark. Unless noted, the call rests on the fitted dose curve; in most records, active means well fitted curve in the direction sought with a large enough effect; inconclusive means small, poorly fitted or top-dose-only effect, or another doubt; inactive means no such curve, though single readings can be large; an effect the other way counts as inactive or inconclusive.

Screening O=C(c1ccccc1)c1cc2ccccc2o1 returned Shiga inhibitor 79.8*, Pf growth 96h 19.6%, Pf growth 48h 101.9%, FBPA Giardia inh 0.7%, NS1 function inh -54.3% and CHX counter 37.8*.
COCCn1c(SCC(=O)Nc2cc(C(C)(C)C)nn2-c2ccccc2)nc2ccccc2c1=O was read as Shiga inhibitor 10.8, Pf growth 96h 22.5%, Pf growth 48h -10.6%, FBPA Giardia inh 3.6%, NS1 function inh 6.6% and CHX counter 0.9.
`O=C(CN1CCCCCC1)Nc1ccccc1OC(F)F` gave Shiga inhibitor 6.8, Pf growth 96h 15.2%, Pf growth 48h 9.6%, FBPA Giardia inh 9.0%, NS1 function inh 3.8% and CHX counter -2.7.
`CC(=O)c1cccc(NC(=O)c2ccc3c(c2)CCCC3)c1` gave Shiga inhibitor 56.8*, Pf growth 96h 8.3%, Pf growth 48h 208.2%, FBPA Giardia inh -13.4%, NS1 function inh -69.3% and CHX counter 53.3*.
For Cc1ccc(C2NNC(=O)C2NC(=O)c2ccccc2)cc1 (stereo unspecified) the results were Shiga inhibitor 33.0*, Pf growth 96h 86.6%, FBPA Giardia inh inconclusive, NS1 function inh -0.8% and CHX counter 38.7*.
For CCOC(=O)OCC1OC(C#Cc2ccc(F)cc2F)C=CC1OC(=O)OCC (stereo unspecified) the results were FBPA Giardia inh 0.0%[12.9 µM].
O=C(c1ccc(Br)cc1)N(c1ccccn1)C1CCCCC1 was read as Shiga inhibitor 7.1, Pf growth 96h 1.6%, Pf growth 48h -6.2%, FBPA Giardia inh -1.9%, NS1 function inh -59.1% and CHX counter -1.7.
Screening CC1CCN(CC(=O)c2ccc3c(c2)OCCO3)CC1 returned Shiga inhibitor 20.9, Pf growth 96h 284.5%, Pf growth 48h 297.8%, FBPA Giardia inh inconclusive and CHX counter 8.5.
Screening O=c1[nH]c(SCc2ccc(Cl)cc2)nc2[nH]ncc12 returned Shiga inhibitor 26.6, Pf growth 96h inconclusive, Pf growth 48h inconclusive, FBPA Giardia inh 0.6% and CHX counter 19.2*.
COc1ccc2cc3cc(C(=O)NCc4ccccn4)oc3nc2c1 was read as Shiga inhibitor 38.3, Pf growth 96h 0.0%, Pf growth 48h 6.57µM*, FBPA Giardia inh -2.9%, NS1 function inh -1.2% and CHX counter 11.4.
Screening C/C=C(\C)C(=O)NCCN1C2=NC[C@H](C)N2C[C@@H]1Cc1ccc(OC)cc1 returned Shiga inhibitor 14.4, Pf growth 96h 63.3%, Pf growth 48h 45.8%, FBPA Giardia inh 4.7%, NS1 function inh -4.1% and CHX counter -1.5.
For S=C(NCCc1ccccc1)Nc1ccc(N2CCCCC2)cc1 the results were Shiga inhibitor 32.0, Pf growth 96h inconclusive, Pf growth 48h inconclusive, FBPA Giardia inh 4.0%, NS1 function inh -3.8% and CHX counter 20.3*.
`CN(C)/C=C/C(=O)c1cnc(-c2ccccn2)s1` gave Shiga inhibitor 90.2*, Pf growth 96h 233.3%, Pf growth 48h inactive, FBPA Giardia inh -2.7% and CHX counter 36.1*.
`COC(=O)c1cccc(-n2c(=O)n(Cc3ccccc3)c(=O)c3[nH]cnc32)c1C` gave Shiga inhibitor -10.9, Pf growth 96h inconclusive, Pf growth 48h 0.1%, FBPA Giardia inh -18.8%, NS1 function inh 0.7% and CHX counter -2.9.
`Brc1ccc(-c2cn3ccccc3n2)s1` gave Shiga inhibitor 70.4*, Pf growth 96h 268.8%, FBPA Giardia inh -23.0%, NS1 function inh -102.6% and CHX counter 31.5*.
`Cc1cccnc1NC(=O)CSc1nnc(CNC(=O)c2cccc([N+](=O)[O-])c2)n1C` gave Shiga inhibitor -10.8, Pf growth 96h inconclusive, Pf growth 48h 1.9%, NS1 function inh 3.5% and CHX counter -2.3.
For COc1ccc(S(=O)(=O)Nc2ccc(S(=O)(=O)Nc3ccc(F)cc3)cc2)cc1C the results were Shiga inhibitor 0.6, Pf growth 96h -26.8%, Pf growth 48h 21.9%, FBPA Giardia inh -1.4%, NS1 function inh 24.7% and CHX counter -1.1.
Screening O=C(O)C1CCCN1C(=O)NC1CCCCC1 (stereo unspecified) returned Shiga inhibitor -2.4, Pf growth 96h 8.5%, Pf growth 48h 5.7%, FBPA Giardia inh -0.3%, NS1 function inh 3.5% and CHX counter -2.0.
Screening Cc1ccc(S(=O)(=O)NC(CC(C)C)C(=O)NCC(C)(C)N2CCOCC2)cc1 (stereo unspecified) returned Pf growth 96h -21.6% and Pf growth 48h 16.8%.
